Source: the supplement of paper PMC11001985
Unmarked numbers belong to inactive results.

compound: C#CCNC(=O)CCSSCCC(=O)NCCc1ccc(C=O)c(C=O)c1; experiment: lysine labeling ratio R10:1 (500 µM / 50 µM probe), SILAC-ABPP in living cells; higher = lower intrinsic lysine reactivity toward the probe, active = 2 or less; details: HeLa; probe concentrations 500 vs 50 µM
Summary of the method: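 For each lysine, R is the median over forward and reverse replicates of the filtered median MS1 peptide ratio of high probe to low probe. The probe, an alkyne-tagged, disulfide-linked lysine probe, was given at 500 µM or 50 µM to living SILAC light and heavy HeLa cells in PBS at room temperature, with label swaps. Values are capped at 20.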

UniProt P12956, sequence (P12956 whole entry): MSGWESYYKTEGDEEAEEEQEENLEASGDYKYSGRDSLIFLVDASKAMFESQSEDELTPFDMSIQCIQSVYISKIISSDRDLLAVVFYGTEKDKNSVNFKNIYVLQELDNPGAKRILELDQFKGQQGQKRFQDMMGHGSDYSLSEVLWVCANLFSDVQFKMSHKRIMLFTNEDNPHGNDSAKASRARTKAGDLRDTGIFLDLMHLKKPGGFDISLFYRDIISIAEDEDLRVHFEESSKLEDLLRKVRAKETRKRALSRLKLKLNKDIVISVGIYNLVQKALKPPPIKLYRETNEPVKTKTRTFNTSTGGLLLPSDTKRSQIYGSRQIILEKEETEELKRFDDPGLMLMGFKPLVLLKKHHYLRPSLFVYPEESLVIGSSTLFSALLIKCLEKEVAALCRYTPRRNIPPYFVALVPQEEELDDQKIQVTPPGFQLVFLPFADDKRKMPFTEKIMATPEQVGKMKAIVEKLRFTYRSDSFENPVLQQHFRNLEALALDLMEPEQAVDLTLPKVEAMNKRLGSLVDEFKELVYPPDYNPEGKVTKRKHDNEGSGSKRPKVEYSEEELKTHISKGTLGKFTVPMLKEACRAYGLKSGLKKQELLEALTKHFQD
UniProt P02533, sequence (P02533 whole entry): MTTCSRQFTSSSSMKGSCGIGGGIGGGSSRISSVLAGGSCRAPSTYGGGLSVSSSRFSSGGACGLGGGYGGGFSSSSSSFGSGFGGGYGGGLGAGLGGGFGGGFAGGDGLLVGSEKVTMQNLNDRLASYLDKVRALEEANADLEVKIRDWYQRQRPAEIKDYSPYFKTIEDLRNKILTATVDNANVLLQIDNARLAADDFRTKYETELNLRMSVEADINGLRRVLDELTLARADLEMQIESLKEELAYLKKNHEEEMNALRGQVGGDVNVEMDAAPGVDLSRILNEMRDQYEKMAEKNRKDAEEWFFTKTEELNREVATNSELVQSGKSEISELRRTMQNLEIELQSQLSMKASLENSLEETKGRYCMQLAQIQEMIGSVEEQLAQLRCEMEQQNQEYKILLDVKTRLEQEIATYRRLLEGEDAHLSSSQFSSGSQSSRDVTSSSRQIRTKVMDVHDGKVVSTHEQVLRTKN
UniProt P51665, sequence (P51665 whole entry): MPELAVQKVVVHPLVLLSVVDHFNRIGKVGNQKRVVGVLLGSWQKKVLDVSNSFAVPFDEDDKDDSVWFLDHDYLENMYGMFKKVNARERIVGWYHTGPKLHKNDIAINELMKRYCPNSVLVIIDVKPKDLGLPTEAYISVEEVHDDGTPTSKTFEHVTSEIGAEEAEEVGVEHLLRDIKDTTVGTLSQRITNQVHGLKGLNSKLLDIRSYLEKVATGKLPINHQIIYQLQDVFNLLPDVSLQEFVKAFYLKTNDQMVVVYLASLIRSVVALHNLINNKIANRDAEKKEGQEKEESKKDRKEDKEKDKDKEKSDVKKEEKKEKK
UniProt P51805, sequence (P51805 whole entry): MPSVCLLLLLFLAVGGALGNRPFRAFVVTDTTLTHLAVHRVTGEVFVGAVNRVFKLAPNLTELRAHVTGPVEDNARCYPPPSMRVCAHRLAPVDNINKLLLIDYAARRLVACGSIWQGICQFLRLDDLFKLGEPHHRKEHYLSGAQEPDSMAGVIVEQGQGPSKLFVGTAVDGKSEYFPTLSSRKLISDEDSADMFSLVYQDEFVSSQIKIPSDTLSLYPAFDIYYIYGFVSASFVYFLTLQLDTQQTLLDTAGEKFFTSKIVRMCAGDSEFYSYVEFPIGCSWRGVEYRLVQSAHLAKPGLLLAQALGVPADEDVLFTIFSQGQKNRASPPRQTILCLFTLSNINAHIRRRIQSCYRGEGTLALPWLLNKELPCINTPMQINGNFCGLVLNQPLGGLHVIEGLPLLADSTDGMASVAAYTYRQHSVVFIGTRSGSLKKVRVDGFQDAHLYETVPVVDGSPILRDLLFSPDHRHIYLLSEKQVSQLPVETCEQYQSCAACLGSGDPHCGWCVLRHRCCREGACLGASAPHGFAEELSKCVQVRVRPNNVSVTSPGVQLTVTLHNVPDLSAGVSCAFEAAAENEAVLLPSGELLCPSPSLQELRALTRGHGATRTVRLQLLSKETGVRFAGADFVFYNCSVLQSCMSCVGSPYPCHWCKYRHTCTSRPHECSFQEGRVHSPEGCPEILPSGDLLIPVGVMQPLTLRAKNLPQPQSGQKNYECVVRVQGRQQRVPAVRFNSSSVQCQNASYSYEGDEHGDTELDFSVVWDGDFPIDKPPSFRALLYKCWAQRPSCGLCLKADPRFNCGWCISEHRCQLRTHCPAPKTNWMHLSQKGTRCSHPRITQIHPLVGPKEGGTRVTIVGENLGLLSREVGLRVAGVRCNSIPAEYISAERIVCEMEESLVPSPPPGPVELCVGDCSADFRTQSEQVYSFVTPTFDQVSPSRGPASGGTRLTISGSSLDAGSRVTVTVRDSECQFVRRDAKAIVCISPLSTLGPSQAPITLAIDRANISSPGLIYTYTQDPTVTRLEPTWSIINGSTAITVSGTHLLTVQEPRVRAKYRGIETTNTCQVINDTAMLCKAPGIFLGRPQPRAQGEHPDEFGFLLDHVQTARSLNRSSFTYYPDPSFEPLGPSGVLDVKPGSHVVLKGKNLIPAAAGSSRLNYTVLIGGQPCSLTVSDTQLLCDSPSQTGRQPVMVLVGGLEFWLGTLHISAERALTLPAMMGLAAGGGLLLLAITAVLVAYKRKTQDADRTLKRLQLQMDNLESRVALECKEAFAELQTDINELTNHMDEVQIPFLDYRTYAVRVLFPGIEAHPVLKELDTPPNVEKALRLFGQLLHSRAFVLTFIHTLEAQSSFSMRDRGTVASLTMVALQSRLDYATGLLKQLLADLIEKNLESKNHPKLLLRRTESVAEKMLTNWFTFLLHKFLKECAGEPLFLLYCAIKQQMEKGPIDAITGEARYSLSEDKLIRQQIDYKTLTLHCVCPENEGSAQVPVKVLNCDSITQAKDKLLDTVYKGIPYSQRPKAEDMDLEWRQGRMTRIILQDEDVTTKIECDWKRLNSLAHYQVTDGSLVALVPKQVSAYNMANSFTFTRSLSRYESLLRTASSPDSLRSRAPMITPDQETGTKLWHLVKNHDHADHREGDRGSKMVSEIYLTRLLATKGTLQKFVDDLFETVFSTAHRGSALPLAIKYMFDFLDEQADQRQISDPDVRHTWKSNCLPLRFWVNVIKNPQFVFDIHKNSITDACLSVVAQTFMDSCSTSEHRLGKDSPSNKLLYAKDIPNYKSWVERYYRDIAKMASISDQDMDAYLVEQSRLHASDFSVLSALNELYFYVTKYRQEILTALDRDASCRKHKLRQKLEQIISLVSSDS
UniProt P51153, sequence (P51153 whole entry): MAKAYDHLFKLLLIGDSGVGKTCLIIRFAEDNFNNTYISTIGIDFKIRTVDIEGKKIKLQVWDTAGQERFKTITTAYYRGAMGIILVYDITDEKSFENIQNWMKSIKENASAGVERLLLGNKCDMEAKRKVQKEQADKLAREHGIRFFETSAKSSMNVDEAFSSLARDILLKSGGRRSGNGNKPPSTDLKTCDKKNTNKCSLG
UniProt Q9UHI8, sequence (Q9UHI8 whole entry): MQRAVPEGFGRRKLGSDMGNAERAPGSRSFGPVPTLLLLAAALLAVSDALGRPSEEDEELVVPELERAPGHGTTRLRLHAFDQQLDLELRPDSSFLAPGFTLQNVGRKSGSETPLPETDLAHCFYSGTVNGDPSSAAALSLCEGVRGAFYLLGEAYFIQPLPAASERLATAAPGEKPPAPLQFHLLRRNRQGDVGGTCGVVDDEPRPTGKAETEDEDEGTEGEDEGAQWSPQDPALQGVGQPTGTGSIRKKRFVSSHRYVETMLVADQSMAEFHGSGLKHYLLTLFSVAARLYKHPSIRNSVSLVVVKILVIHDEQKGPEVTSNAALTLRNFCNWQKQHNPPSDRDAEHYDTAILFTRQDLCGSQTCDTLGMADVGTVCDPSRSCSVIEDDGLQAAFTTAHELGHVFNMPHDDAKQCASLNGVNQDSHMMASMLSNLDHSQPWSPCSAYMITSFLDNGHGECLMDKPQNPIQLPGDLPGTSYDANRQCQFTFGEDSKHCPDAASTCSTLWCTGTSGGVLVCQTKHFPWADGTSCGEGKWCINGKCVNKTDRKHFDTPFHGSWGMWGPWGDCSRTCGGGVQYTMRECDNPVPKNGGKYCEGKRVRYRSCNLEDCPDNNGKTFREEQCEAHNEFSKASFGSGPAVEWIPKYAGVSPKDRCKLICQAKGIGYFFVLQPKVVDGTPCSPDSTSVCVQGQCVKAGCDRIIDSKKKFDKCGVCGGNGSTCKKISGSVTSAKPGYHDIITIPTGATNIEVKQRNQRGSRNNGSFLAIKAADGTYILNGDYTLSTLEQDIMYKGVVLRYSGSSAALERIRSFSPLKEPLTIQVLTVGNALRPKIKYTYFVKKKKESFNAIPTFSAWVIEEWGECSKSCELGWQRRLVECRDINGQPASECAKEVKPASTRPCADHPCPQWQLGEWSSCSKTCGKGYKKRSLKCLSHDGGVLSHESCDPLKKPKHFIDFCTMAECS
UniProt P30533, sequence (P30533 whole entry): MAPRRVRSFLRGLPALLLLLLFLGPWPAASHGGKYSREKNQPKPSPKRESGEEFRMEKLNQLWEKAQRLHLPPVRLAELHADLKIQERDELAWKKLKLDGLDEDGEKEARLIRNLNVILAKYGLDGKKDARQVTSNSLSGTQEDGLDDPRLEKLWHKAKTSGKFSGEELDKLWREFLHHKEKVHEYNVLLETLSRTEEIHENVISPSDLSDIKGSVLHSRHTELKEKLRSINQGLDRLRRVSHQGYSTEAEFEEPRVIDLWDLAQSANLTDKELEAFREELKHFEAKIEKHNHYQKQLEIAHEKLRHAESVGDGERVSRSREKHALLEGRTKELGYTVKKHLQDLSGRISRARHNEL
UniProt P26447, sequence (P26447 whole entry, looked up): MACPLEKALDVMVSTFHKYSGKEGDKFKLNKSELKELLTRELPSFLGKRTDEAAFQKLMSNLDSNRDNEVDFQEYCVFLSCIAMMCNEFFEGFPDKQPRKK

Row | Target | lysine labeling ratio R10:1
1 | S100A4 (lysine site: K35) (UniProt P26447) | 6.43
2 | GPRC5A (lysine site: K14) (UniProt Q8NFJ5) | 6.52
3 | UniProt Q9UHI8 (lysine site: K655) | 2.17
4 | PPT1 (lysine site: K174) (UniProt P50897) | 1.29 (active)
5 | LRPAP1 (lysine site: K340) (UniProt P30533) | 1.47 (active)
6 | PSMD7 (lysine site: K180) (UniProt P51665) | 2.86
7 | RAB13 (lysine site: K107) (UniProt P51153) | 0.523 (active)
8 | RPL35A (lysine site: K45) (UniProt P18077) | 1.38 (active)
9 | TKT (lysine site: K204) (UniProt P29401) | 10.2
10 | ATP1B1 (lysine site: K216) (UniProt P05026) | 4.23
11 | TUBA1A (lysine site: K338) (UniProt Q71U36) | 2 (active)
12 | XRCC6 (lysine site: K114) (UniProt P12956) | 2.12
13 | FAT1 (lysine site: K1542) (UniProt Q14517) | 2.78
14 | ITGA6 (lysine site: K946) (UniProt P23229) | 2.37
15 | PTPRJ (lysine site: K202) (UniProt Q12913) | 2.9
16 | PLXNA3 (lysine site: K622) (UniProt P51805) | 1.94 (active)
17 | UniProt P02533 (lysine site: K328) | 11.3
